From PubChem BioAssay (NCATS)
Records with an inconclusive call do not appear. Calls of active or inactive are those of the source. Unless noted, calls follow the shape of the dose curve; as a rule, active = well fitted curve in either direction with a large enough effect (not every such curve was filed as active); inconclusive = small, poorly fitted or top-dose-only effect, or another doubt; inactive = flat fitted curve, though single readings scatter.

Columns and labels:
[1] = target: Lysosomal acid glucosylceramidase (Homo sapiens) (UniProt P04062); assay: Glucocerebrosidase-p2 (AID 348; in the data active = potency below about 10 µM; also: potency is read from the fitted curve at half-maximal effect); details: purified GBA, blue fluorogenic substrate, 40 min
Method in brief: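 Normal human glucocerebrosidase (0.2 nM) with blue fluorogenic substrate (80 uM final) in citrate/phosphate pH 5.9 with 10mM sodium taurocholate, 0.01% tween-20; 40 min RT, NaOH/glycine stop; fluorescence Ex 365/Em 440; AC50 from a titration from 0.6 nM upwards.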

[2] = AP1 Signaling Pathway (AID 357); details: ME-180 AP-1-bla reporter, EGF-induced, beta-lactamase ratio, 5 h; at 7.69 µM (top of the series) unless noted;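 also: ME-180 reporter cells stimulated with EGF at its EC50 level; % is scaled to controls: 0 for no effect and ±100 for the full control effect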
Method in brief: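 A ratiometric CCF4 readout (405 nm excitation; 460 and 530 nm emission) quantified AP-1-driven beta-lactamase in ME-180 cells after 5 h with compound and EC50 EGF; AC50 values were derived for activators and inhibitors.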

[3] = NFAT Signaling Pathway (AID 444); details: Jurkat NFAT-bla M1, carbachol, beta-lactamase ratio, 5 h; at 7.69 µM (top of the series) unless noted;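 also: carbachol stimulus at about its EC50 of 1 µM final; % is scaled to controls: 0 for no effect and ±100 for the full control effect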
Method in brief: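 Read-out: CCF4 FRET ratio (460 nm/530 nm) after 1 h RT dye loading, used for %activity and AC50 from titration series. Cells: Jurkat NFAT-β-lactamase/M1 line, treated with compound plus 1 uM carbachol for 5 h, 37 °C.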

[4] = Stat Signaling Pathway (AID 446); details: ME-180 (cervical carcinoma) SIE beta-lactamase reporter, IL-6 stimulated, 5 h; at 7.69 µM (top of the series) unless noted;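 also: ME-180 cervical cancer cells given 40 pM IL-6 alongside compound; SIE-controlled beta-lactamase reporter measured as 460/530 nm FRET emission ratio; % is scaled to controls: 0 for no effect and ±100 for the full control effect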
Method in brief: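 Overnight-plated ME-180 cells bearing a STAT Inducible Element beta-lactamase reporter; 5 h co-exposure to compound and 40 pM IL-6; values normalized to 300 pM IL-6 and 125 nM JAK inhibitor controls.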

[5] = target: Glucocorticoid receptor (Homo sapiens) (UniProt P04150); assay: GR-EFC Redistribution (AID 451; calls by dose curve; also: potency is read from the fitted curve at half-maximal effect); details: CHO-K1 GR-EFC translocation, beta-gal luminescence, 2 h
Method in brief: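 Translocation of GR-ED fusion to nuclear EA restores b-gal, read by luminescence after 1 h room-temperature detection. Engineered CHO-K1 biosensor cells, 1,000/well, exposed 2 h at 37 C to titrations up to 46 uM final.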

[6] = target: 3',5'-cyclic-AMP phosphodiesterase 4B (Homo sapiens) (UniProt Q07343); assay: qHTS Assay for Inhibitors of PDE-IV (AID 607; active = well fitted activation curve with a large enough effect in the main read-out, with a control signal flat, not every such curve was filed as active; also: % of control where 0% means no effect); details: HEK293 ACTOne CNG channel cells, membrane potential fluorescence; series mostly up to 22.9 µM
Method in brief: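 Live HEK293 cells with a modified cyclic nucleotide-gated (CNG) channel report intracellular cAMP via membrane-potential dye fluorescence (ex 535/em 590 nm). Endogenous PDE-IV was targeted. Compounds were tested at up to 22.9 uM final; RO 20-1724 100 uM served as control.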

[7] = qHTS Assay for Lipid Storage Modulators (AID 1519; calls by dose curve); details: Drosophila S3 cells, BODIPY lipid droplet/cell ratio, laser cytometry, cells loaded with oleic acid; for activity change, negative = inhibition: at 57.5 µM (top of the series)
Method in brief: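 Cells seeded at 5,000 per well were treated with compounds over a concentration series and loaded with oleic acid (400 uM, as added). Lipid droplet fluorescence (488 nm excitation, 500-530 nm channel) was read by laser-scanning cytometry and normalized to 20 uM Triacsin C.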

[8] = target: Glucocorticoid receptor (Homo sapiens) (UniProt P04150); assay: GR-GFP Redistribution (AID 450;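 active = compounds whose dose series gives a full or clear partial fitted curve of increased nuclear translocation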; also: potency is read from the fitted curve at half-maximal effect); details: U2OS GR-GFP nuclear translocation, laser cytometry, 2 h
[9] = target: Mitogen-activated protein kinase 10 (Mus musculus) (UniProt Q61831); assay: JNK3 AlphaScreen Assay (AID 530); details: JNK3 lysate, c-Jun phosphorylation; series mostly up to 57.1 µM;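 also: kinase came from lysate of stimulated human HepG2 cells; signal reports phosphorylation of biotinylated GST-cJun 1-79 at Ser73 with 10 µM ATP; % is scaled to controls: 0 for no effect and ±100 for the full control effect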
Method in brief: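 qHTS titrations with 15 min compound pre-incubation before adding ATP (10 uM final). Read-out: AlphaScreen of Ser73-phosphorylated biotin-GST-cJun using HepG2 lysate JNK3 activated by IL-1β and TNFα.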

[10] = Confirmation and Secondary Assay for Modulators of Hemoglobin Beta Chain Splicing at IVS2 654 locus (AID 910; active = well fitted curve in the direction sought with a large enough effect; an effect the other way counts as inactive or inconclusive;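 also: HeLa cells stably carrying EGFP split by mutant beta-globin IVS2-654 intron; per-well total GFP intensity by laser scanning cytometry after 2-day treatment; % of control where 0% means no effect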); details: HeLa EGFP-654 splicing reporter, GFP fluorescence, 48 h; series mostly up to 38.3 µM
Method in brief: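 Readout: per-well total peak green fluorescence (488 nm ex, 500–520 nm em) from objects 5–250 µm, reflecting correct splicing of an EGFP-654 reporter. Compounds were applied for 2 days at 37 °C to overnight-plated HeLa EGFP-654 cells; controls were DMSO and 500 nM IVS2-654 PNA.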

[11] = Confirmation and Secondary Assay for Modulators of Hemoglobin Beta Chain Splicing at IVS2 705 locus (AID 930; active = well fitted curve in the direction sought with a large enough effect; an effect the other way counts as inactive or inconclusive;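 also: HeLa cells stably expressing the EGFP-705 splicing reporter; GFP fluorescence per well restored by corrected splicing of the IVS2-705 intron in EGFP; % of control where 0% means no effect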); details: HeLa EGFP-705 splicing reporter, GFP fluorescence, 48 h; series mostly up to 38.3 µM
Method in brief: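 Secondary splice-site specificity test uses HeLa expressing CMV-driven EGFP interrupted by IVS2-705; cells were treated 2 days at 37C with 500 nM antisense PNA as positive control.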

[12] = target: Ubiquitin carboxyl-terminal hydrolase 1 (Homo sapiens) (UniProt O94782); assay: Inhibitors of USP1/UAF1: Pilot qHTS (AID 504865; active = well fitted curve in the direction sought with a large enough effect; an effect the other way counts as inactive or inconclusive;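 also: rhodamine fluorescence freed from ubiquitin-rhodamine substrate followed over time; top concentration of the series differs between compounds; % is scaled to controls: 0 for no effect and ±100 for the full control effect; nearly all actives have a fitted effect of over 35% in size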); details: purified USP1/UAF1, Ub-rhodamine cleavage fluorescence; series mostly up to 54.9 µM
Method in brief: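 Enzyme-free wells gave the negative control, while test wells held 1nM USP1/UAF1 preincubated with compound for 15 min at room temperature. Ub-Rho at 150nM final started the reaction, and fluorescence at 480/540 nm was recorded kinetically.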

[13] = target: Cytochrome P450 3A4 (Homo sapiens) (UniProt P08684); assay: qHTS Assay for Activators of Cytochrome P450 3A4 (AID 885; active = well fitted curve in the direction sought with a large enough effect; an effect the other way counts as inactive or inconclusive; also: nearly all actives have a fitted effect of over 65% in size); details: recombinant CYP3A4, Luciferin-PPXE luminescence, 60 min; series mostly up to 57.1 µM
Method in brief: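 Using 20nM recombinant human CYP3A4 in potassium phosphate (200mM), substrate Luciferin-PPXE at 25uM, luminescent luciferin detection followed a 60-min RT NADPH reaction; data scaled to 57 uM ketoconazole.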

[14] = measured here: cell count channel max response
[15] = measured here: lipid channel max response

Lysosomal acid glucosylceramidase (Homo sapiens), sequence (P04062 whole entry, looked up): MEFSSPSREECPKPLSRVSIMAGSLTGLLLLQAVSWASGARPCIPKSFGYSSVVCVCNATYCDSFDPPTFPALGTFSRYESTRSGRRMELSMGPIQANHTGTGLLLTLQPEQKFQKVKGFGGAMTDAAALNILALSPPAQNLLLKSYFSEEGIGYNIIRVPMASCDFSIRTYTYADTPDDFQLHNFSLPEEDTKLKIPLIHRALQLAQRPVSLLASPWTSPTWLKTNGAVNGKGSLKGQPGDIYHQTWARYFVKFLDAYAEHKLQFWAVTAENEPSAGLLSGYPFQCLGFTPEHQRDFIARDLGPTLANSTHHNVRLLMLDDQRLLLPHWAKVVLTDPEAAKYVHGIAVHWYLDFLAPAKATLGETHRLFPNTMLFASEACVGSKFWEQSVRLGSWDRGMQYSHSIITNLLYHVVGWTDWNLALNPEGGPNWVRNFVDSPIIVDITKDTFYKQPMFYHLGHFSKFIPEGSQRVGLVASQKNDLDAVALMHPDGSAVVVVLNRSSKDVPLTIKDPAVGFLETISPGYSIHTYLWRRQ
3',5'-cyclic-AMP phosphodiesterase 4B (Homo sapiens), sequence (Q07343 whole entry, looked up): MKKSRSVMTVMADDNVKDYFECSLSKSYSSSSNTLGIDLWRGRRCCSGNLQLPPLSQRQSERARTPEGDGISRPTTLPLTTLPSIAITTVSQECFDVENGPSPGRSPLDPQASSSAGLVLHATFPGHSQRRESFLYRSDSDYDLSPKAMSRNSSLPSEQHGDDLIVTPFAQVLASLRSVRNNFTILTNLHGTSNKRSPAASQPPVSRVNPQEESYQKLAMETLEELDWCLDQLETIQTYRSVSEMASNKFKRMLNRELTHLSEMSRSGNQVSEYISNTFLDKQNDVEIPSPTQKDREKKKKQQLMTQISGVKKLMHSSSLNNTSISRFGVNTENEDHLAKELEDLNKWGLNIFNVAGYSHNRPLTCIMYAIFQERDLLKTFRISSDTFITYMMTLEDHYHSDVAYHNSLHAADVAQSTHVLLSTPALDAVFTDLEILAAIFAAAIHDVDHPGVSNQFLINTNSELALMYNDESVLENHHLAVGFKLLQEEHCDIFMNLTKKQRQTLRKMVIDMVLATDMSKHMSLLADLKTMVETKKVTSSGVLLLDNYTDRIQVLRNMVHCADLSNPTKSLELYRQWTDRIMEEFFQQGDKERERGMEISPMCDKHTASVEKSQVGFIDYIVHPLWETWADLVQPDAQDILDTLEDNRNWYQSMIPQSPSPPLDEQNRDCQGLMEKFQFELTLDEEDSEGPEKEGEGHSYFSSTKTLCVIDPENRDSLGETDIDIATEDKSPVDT
Glucocorticoid receptor (Homo sapiens), sequence (P04150 whole entry, looked up, the tested form may be a part): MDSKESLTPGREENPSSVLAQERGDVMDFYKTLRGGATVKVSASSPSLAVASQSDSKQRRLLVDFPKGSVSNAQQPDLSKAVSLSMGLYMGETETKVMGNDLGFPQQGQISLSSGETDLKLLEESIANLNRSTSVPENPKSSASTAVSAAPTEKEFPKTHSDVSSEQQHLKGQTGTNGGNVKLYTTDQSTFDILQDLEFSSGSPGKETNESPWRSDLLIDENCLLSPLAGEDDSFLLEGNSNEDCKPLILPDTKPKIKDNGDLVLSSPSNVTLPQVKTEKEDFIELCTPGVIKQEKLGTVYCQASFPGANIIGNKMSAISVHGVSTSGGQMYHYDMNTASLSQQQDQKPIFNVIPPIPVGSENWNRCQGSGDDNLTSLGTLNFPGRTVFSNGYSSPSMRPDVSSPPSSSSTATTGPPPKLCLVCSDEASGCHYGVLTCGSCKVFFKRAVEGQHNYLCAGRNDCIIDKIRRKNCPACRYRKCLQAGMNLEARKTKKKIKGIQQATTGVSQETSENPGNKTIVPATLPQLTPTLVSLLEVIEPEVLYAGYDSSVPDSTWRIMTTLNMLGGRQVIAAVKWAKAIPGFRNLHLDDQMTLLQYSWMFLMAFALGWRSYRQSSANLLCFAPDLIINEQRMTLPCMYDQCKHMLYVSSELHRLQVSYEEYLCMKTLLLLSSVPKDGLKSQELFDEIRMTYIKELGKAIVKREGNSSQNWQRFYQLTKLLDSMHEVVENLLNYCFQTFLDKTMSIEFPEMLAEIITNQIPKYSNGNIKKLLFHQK
Cytochrome P450 3A4 (Homo sapiens), sequence (P08684 whole entry, looked up): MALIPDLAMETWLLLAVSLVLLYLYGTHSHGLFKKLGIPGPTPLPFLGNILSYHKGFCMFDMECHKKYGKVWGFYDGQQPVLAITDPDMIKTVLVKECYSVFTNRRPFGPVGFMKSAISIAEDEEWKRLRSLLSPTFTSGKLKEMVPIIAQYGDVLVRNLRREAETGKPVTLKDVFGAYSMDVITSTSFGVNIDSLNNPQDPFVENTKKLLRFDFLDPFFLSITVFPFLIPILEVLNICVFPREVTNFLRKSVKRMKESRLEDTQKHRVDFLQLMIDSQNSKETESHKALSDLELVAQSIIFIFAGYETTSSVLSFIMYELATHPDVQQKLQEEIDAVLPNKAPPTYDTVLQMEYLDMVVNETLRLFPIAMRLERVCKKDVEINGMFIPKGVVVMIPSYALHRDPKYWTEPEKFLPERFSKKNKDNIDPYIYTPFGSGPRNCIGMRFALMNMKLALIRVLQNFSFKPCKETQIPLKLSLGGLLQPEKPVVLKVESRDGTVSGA
Ubiquitin carboxyl-terminal hydrolase 1 (Homo sapiens), sequence (O94782 whole entry, looked up): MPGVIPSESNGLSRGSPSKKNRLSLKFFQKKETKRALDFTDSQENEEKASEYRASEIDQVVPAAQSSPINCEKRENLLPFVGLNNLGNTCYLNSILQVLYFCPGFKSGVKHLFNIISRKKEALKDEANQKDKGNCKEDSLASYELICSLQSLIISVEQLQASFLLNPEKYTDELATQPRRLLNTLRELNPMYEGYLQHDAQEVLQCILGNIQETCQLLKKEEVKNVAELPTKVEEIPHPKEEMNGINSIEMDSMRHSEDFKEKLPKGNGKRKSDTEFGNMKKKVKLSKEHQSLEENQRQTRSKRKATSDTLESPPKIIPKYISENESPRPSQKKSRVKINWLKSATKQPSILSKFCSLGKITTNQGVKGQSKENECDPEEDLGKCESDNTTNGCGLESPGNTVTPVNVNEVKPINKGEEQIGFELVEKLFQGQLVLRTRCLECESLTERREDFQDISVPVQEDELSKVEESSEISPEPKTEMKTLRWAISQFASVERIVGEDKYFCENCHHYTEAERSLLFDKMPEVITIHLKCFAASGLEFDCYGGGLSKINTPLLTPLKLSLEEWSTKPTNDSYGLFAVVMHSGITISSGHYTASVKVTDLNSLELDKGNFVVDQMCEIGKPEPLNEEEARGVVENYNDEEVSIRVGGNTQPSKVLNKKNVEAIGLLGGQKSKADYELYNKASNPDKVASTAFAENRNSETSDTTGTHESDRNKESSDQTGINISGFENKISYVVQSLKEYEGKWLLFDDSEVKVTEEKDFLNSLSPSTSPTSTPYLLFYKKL

Compound	Potency [1]	activity change, negative = inhibition [2]	activity change, negative = inhibition [3]	activity, negative = inhibition [4]	Potency [5]	Potency [6]	activity change, negative = inhibition [7]	max response [7, 14]	max response [7, 15]	Potency [8]	Potency [9]	Potency [10]	outcome [11]	Potency [12]	Potency [13]
O=C(c1ccncc1)N1CCC[C@@]2(CCN(c3cccc(-c4ccccc4)c3)C2)C1	> 11.4 µM (inactive)	-13.8% (inactive)	-1.5% (inactive)	-6.3% (inactive)	> 46 µM (inactive)	inactive	1.7% (inactive)	8.47%	13%	–	–	–	–	–	–
Cc1ccccc1-c1cncnc1N1CCNCC1	> 11.4 µM (inactive)	-3.42% (inactive)	10.1% (inactive)	1.91% (inactive)	> 46 µM (inactive)	inactive	10.2% (inactive)	11%	18.8%	> 46 µM (inactive)	inactive	inactive	inactive	inactive	–
COc1ccccc1CN1CCC2(CC1)CCN(C(=O)c1cc(C(F)(F)F)cc(C(F)(F)F)c1)CC2	> 11.4 µM (inactive)	-13.2% (inactive)	–	-3.31% (inactive)	> 46 µM (inactive)	inactive	0.332% (inactive)	-5.08%	1.32%	–	inactive	–	–	–	–
COc1ccc(Oc2ncc3nc(CCc4ccccc4)c(=O)n(C)c3n2)cc1	> 11.4 µM (inactive)	-17.4% (inactive)	2.43% (inactive)	-11.3% (inactive)	> 46 µM (inactive)	–	-3.44% (inactive)	9.28%	8.21%	> 9.22 µM (inactive)	inactive	–	–	–	inactive
Cc1noc(C)c1-c1nccc(N2CCNCC2)n1	> 11.4 µM (inactive)	14.5% (inactive)	-5.44% (inactive)	-0.568% (inactive)	> 46 µM (inactive)	inactive	6.06% (inactive)	6.93%	14.7%	> 46 µM (inactive)	inactive	inactive	inactive	–	–
O=C(Nc1cccc(F)c1)N1CCC2(CC1)CCN(C(=O)c1cc(C(F)(F)F)cc(C(F)(F)F)c1)CC2	> 11.4 µM (inactive)	-6.27% (inactive)	–	8.94% (inactive)	> 46 µM (inactive)	inactive	-8.79% (inactive)	-4.14%	-9.94%	–	–	–	–	–	–
